Source: PubChem BioAssay AID504634 (The Scripps Research Institute Molecular Screening Center, 2011)
About 280 (0.082%) of roughly 340,000 compounds were called active. Shown is part of a subset that was picked to be rich in actives. Unmarked numbers belong to inactive results. Cut-off read from the data, not from the text of the source: active = inhibition mostly above about 23% (no sharp cut-off); inactive = mostly below about 18%.

molecular target: 5-hydroxytryptamine receptor 5A (Homo sapiens) (UniProt P47898); assay: inverse agonism at human 5-HT5A receptor – cell-based, luminescence, full-deck HTS, counter-screen for OPRM1-OPRD1 heterodimer inverse agonist project, primary screen (AID 504634); conditions: HTR5A cell line, at 9.3 µM, hits give high values;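 note: 0% = cells with DMSO and 100% = no-cell wells with DMSO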
Sequence (P47898 whole entry, looked up): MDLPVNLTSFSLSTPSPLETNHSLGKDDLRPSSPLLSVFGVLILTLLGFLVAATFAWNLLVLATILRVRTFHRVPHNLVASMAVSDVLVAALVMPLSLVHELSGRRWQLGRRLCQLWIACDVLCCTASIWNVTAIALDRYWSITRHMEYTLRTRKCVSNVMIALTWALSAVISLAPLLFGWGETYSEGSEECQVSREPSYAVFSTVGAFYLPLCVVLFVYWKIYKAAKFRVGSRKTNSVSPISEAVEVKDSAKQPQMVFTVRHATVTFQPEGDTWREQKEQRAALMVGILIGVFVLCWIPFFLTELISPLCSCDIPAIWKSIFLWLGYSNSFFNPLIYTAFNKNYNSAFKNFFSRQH

| SMILES | inhibition |
| --- | --- |
| COC1C(O)C(C)OC(OC2CCC3(C=O)C(CCC4C3CCC3(C)C(C5=CC(=O)OC5)CCC43O)C2)C1O (stereo not given) | -11% |
| C[C@]12CCC3C(CC[C@H]4[C@H](O)[C@H](O)CC[C@]34C)C1CC[C@@H]2O (stereo not given in full) | -10.8% |
| c1ccc(C2NCc3ccccc3-n3cccc32)cc1 (stereo not given) | -5.59% |
| COC(=O)C1=C(c2cc3ccccc3s2)C[C@@H]2CC[C@H]1N2C(=O)NC(C)C | 5.09% |
| CC(=O)OC1C2(CC3N4C(=O)C5(CO)SSC4(CC31O)C(=O)N5C)OC(C)C(C)(C)C2=O (stereo not given) | 97.6% (active) |
